Experimental findings from PubChem BioAssay (EPA / NIEHS) are described below.

Calls of active or inactive are those of the source. The calls were made as follows: active = hit-call score of the fitted dose curve at least 0.9, where 1 is the maximum; inactive = score below 0.9.

The test is described as follows: ATG_MRE_CIS: Attagene CIS-FACTORIAL HepG2 Assay for human Metal Responsive Element (MRE) (AID 2282954). Particulars: HepG2 MRE cis-reporter transcription, Attagene multiplex; actives raise or lower the signal. As for the experimental part: ATG_CIS is a cell-based, multiplexed-readout assay that uses HepG2, a human liver cell line, with measurements taken at 24 hours after chemical dosing in a 24-well plate.ATG_MRE_CIS is one of 52 assay component(s) measured or calculated from the ATG_CIS assay. It is designed to make measurements of mRNA induction, a form of inducible reporter, as detected with fluorescence intensity signals by Reverse transcription polymerase chain reaction (RT-PCR) and Capillary electrophoresis technology.Data from the assay component ATG_MRE_CIS was analyzed into 1 assay endpoint. This assay endpoint, ATG_MRE_CIS, was analyzed with bidirectional fitting relative to DMSO as the negative control and baseline of activity. Using a type of inducible reporter, measures of mRNA for gain or loss-of-signal activity can be used to understand the reporter gene at the transcription factor-level as they relate to the gene MTF1. Furthermore, this assay endpoint can be referred to as a primary readout, because this assay has produced multiple assay endpoints where this one serves a reporter gene function. To generalize the intended target to other relatable targets, this assay endpoint is annotated to the dna binding intended target family, where the subfamily is zinc finger.
Human liver HepG2 cells are transiently transfected with multiple reporter transcription units (MRTUs) in 6-well plates using FuGene 6 reagent (Roche; 3 ml FuGene/1 mg DNA). The MRTU constructs are regulated by a cis-regulating element (promoter). […] A major difference between the CIS and TRANS system is that in CIS activities of endogenous TFs are measured, whereas the TRANS assay evaluates changes in activities of exogenous, chimeric NR-Gal4 proteins. […] At the end of 24 hour incubation, total RNA was isolated using TriZol reagent (Invitrogen). The isolated RNA is then reverse-transcribed using oligo(dT) primer and Mo-MLV reverse transcriptase (Invitrogen) with DNAse I (Ambion) treatment for 30 min. The one-tenth of the produced cDNA was amplified by PCR using Taq DNA polymerase (Invitrogen) and two reporter sequence-specific primers. The PCR products were fluorescently labeled by primer extension with 6-arboxyfluorescein (6-FAM) 5'-labeled reporter sequence-specific primer (2 min at 95 C, 20 s at 68 C and 10 min at 72 C) and these products were digested with 5U of HpaI (New England Biolabs) for 2h at 37 C. The fragments were purified using Qiaquick PCR columns (Qiagen), analyzed on an ABI 3130xL genetic analyzer (Applied Biosystems) with peak positions identified by using a set of X-rhodamine (ROX)-labeled MapMarker1000 molecular weight standards (BioVentures). The raw capillary electrophoresis data was processed using Attagraph software (Attagene).
With `O=c1cc(-c2ccccc2)oc2cc(O)cc(O)c12`, the result was inactive. With `O=C(O)c1snc(Cl)c1Cl`, the AC50 was 161 µM (active).

`C=C(C)[C@@H]1CCC2=CC(=O)C[C@@H](C)[C@]2(C)C1`: the call was inactive. On the same count and under the same terms, under `O=C(Cl)c1cccc(C(=O)Cl)c1` stands “inactive”; under `c1ccc2sc(SN(C3CCCCC3)C3CCCCC3)nc2c1`, “inactive”. With `CCCCCC(=O)OCCc1ccccc1`, the compound was called inactive. On the same count and under the same terms, next, `O=C(O)c1cn(C2CC2)c2cc(N3CCNCC3)c(F)cc2c1=O`: “inactive”; `O=C(O)CN(CCN(CC(=O)O)CC(=O)O)CCN(CC(=O)O)CC(=O)O`: “inactive”. Take `COC(=O)C1=C(C)NC(C)=C(C(=O)OCCN(C)Cc2ccccc2)C1c1cccc([N+](=O)[O-])c1` (stereo not given): the AC50 is 19.8 µM (active).

On to `O=c1oc(=O)c2cc3c(=O)oc(=O)c3cc12`, for which the result was inactive. On the same count and under the same terms, under `COC(C(=O)O)c1ccccc1` (stereo not given) stands “inactive”. In the case of `COc1ccnc(CS(=O)c2nc3cc(OC(F)F)ccc3[nH]2)c1OC` (stereo not given), the call was inactive. Same read-out and setting: under `CC(C)CCCCCCCOC(=O)c1ccc(C(=O)OCCCCCCCC(C)C)c(C(=O)OCCCCCCCC(C)C)c1` stands “inactive”; under `O=C1O[C@@H]2[C@@H](O)[C@H](O)O[C@@H]2[C@H]1O`, “inactive”. The same measure, in the same setting: next, `CN1[C@@H]2CC(OC(=O)[C@H](CO)c3ccccc3)C[C@H]1[C@@H]1O[C@@H]12` (stereo not given in full): “inactive”.

Take `O=C[C@@H](O)[C@H](O)[C@H](O)CO`: the call was inactive. Still for that read-out and setting: under `CCCCNC(=O)NS(=O)(=O)c1ccc(N)cc1` stands “inactive”; under `CC1CCC(C(C)CS)CC1S` (stereo not given), “inactive”; under `C=C(C)[C@@H]1CC[C@@H](C)C[C@@H]1O`, “inactive”.

With `CCN(CC)c1ccc(C(=C2C=CC(=[N+](CC)CC)C=C2)c2ccc(S(=O)(=O)O)cc2S(=O)(=O)[O-])cc1`, the compound was classed as inactive. Regarding `CC(C)(COC(=O)c1ccccc1)COC(=O)c1ccccc1`, the outcome was inactive. `Cc1ccc(O)c(C(C)(C)C)c1`: the AC50 is 146 µM (active). For `Cc1ccc(Nc2ccc(O)c3c2C(=O)c2ccccc2C3=O)cc1`, the compound was called inactive. On the same count and under the same terms, next, `Cc1cccc(C)c1C`: “inactive”; `CC(=O)Nc1ccc(CC(=O)O)cc1`: “inactive”. For the compound `Cc1ccc(C=O)s1`, the compound was called inactive.

In the case of `COc1ccc(NC(=O)CC(C)=O)cc1`, the call was inactive.

For the compound `CC(=O)C=CC1=C(C)CCCC1(C)C`, the compound was classed as inactive.

As for `CNCCCC12CCC(c3ccccc31)c1ccccc12`, the AC50 was 16.6 µM (active). Consider `CC1CCC2CC1C2(C)C` (stereo not given), for which the compound was called inactive.

Consider `Nc1ccc(F)c([N+](=O)[O-])c1`, for which the compound was classed as inactive. Regarding `COCCCOc1ccnc(CS(=O)c2nc3ccccc3[nH]2)c1C` (stereo not given), the AC50 was 106 µM (active).

In the case of `COc1c(Cl)c(Cl)c(Cl)c(Cl)c1Cl`, the outcome was inactive. `O=C(O)CCSCCC(=O)O`: the result was inactive.

For the compound `Cc1c(N(C)C)c(=O)n(-c2ccccc2)n1C`, the outcome was inactive. On the same count and under the same terms, next, `CCOc1ccccc1OCC`: “inactive”; `CC[Si](OC(C)=O)(OC(C)=O)OC(C)=O`: “inactive”; `OCCOc1cccc(OCCO)c1`: “inactive”.

As to `CCCCCNCCCCC`, the call was inactive. Same read-out and setting: next, `C=CC(=O)OCC(O)COc1ccccc1` (stereo not given): “inactive”.

What is called AC50 is the midpoint of the concentration-response curve, whichever way the signal moves.
